Measurements from PubChem BioAssay (EPA / NIEHS).
Values joined by “and” are separate entries in the source; they are usually repeats but may differ in a detail not shown here. Equal entries are not always repeated. A structure can be active in one record and inactive in another. Active and inactive are the calls of the source. The calls were made as follows: active = hit-call score of the fitted dose curve at least 0.9, where 1 is the maximum; inactive = score below 0.9.

Experiment: ATG_NRF2_ARE_CIS: Attagene CIS-FACTORIAL HepG2 Assay for human Nuclear Factor Erythroid 2 Related Factor 2 (NFR2) response to Antioxidant Response Elements (ARE) (AID 2282992)
Settings: HepG2 Attagene ARE/NRF2 reporter, transcription factor activity; actives raise or lower the signal
Summary of the method: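 Using transiently transfected HepG2 cells exposed for 24 h, reporter mRNA levels were determined by RT-PCR with fluorescent primer extension and capillary electrophoresis, analysed for gain or loss of signal against DMSO.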
For CC(C)CBr, the outcome was “inactive”. With CC1=C(C(=O)Nc2ccccc2)S(=O)(=O)CCO1 the AC50 was 2.92 µM (active). With CCN(CC)C1CCCCC1 the outcome was “inactive”. In the case of CCN(CC)c1ccccc1, the outcome was “inactive”. With O=C(O)C1C(C(=O)O)C2(Cl)C(Cl)=C(Cl)C1(Cl)C2(Cl)Cl (configuration not stated) the outcome was “inactive”. For NNC(N)=S, the outcome was “inactive”. In the case of CC1(C)CN=C(NN=C(/C=C/c2ccc(C(F)(F)F)cc2)/C=C/c2ccc(C(F)(F)F)cc2)NC1, the AC50 was 3.06 µM (active). In the case of O=C(CBr)OCc1ccccc1, the AC50 was 67.8 µM (active). With C=C(C)C(=O)OCC1CO1 (configuration not stated) the AC50 was 42.9 µM (active). With CNC(=O)Oc1ccc(N(C)C)c(C)c1 the outcome was “inactive”. For Oc1ccccc1Br, the outcome was “inactive”. With CCCCCCCc1ccc(O)cc1 the AC50 was 14.1 µM (active) and 7.28 µM (active) and 7.2 µM (active) and the outcome was “inactive”. In the case of COC(N)=O, the outcome was “inactive”. In the case of COC(=O)C(F)(F)C(F)(F)OC(F)(C(F)(F)F)C(F)(F)OC(F)=C(F)F (configuration not stated), the AC50 was 4.38 µM (active) and 10.3 µM (active) and 5.16 µM (active). In the case of CC(O)C#N (configuration not stated), the outcome was “inactive”. For CCCCc1ccc(O)cc1, the AC50 was 66.7 µM (active). For CC(Cl)CN(C)C (configuration not stated), the AC50 was 28.4 µM (active). In the case of Cc1cccc(N)c1, the outcome was “inactive”. With Cc1cc(C)c(C(=O)P(=O)(c2ccccc2)c2ccccc2)c(C)c1 the AC50 was 4.78 µM (active). For FC(F)(F)C(F)(C(F)(F)F)C(F)(F)C(F)(F)CC1CO1 (configuration not stated), the outcome was “inactive”. With COP(=O)(O)OC the outcome was “inactive”. For CO/N=C(/C(=O)OC)c1ccccc1COc1ccccc1C, the AC50 was 3.96 µM (active). With CC(O)C(F)(F)C(F)(F)F (configuration not stated) the outcome was “inactive”. In the case of CCCCN(CC)C(=O)SCCC, the outcome was “inactive”. In the case of N#Cc1ccc(O)cc1, the outcome was “inactive”. In the case of OCC(F)(F)OC(F)(F)C(F)(F)OC(F)(F)C(F)(F)OC(F)(F)F, the outcome was “inactive”. For Clc1ccc(Oc2ccccc2)cc1, the AC50 was 177 µM (active).

Experiment: ATG_Oct_MLP_CIS: Attagene CIS-FACTORIAL HepG2 Assay for human Octamer-Binding Transcription Factor (Oct) (AID 2282993)
Settings: HepG2 Attagene cis-factorial Oct reporter, mRNA; actives raise or lower the signal
Summary of the method: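 Cells of the HepG2 line express promoter-controlled reporter sequences whose mRNA levels, after 24 h treatment, are measured by RT-PCR and capillary electrophoresis. Increases and decreases are scored relative to DMSO.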
In the case of OCC(F)(F)OC(F)(F)C(F)(F)OC(F)(F)C(F)(F)OC(F)(F)CO, the outcome was “inactive”. With O=c1[nH]c2ccccc2c(=O)o1 the outcome was “inactive”. For CC(=O)c1ccc(-c2ccccc2)cc1, the outcome was “inactive”. In the case of CCCCOCCOP(=O)(OCCOCCCC)OCCOCCCC, the outcome was “inactive”. In the case of c1cc2c3c(cccc3c1)CC2, the outcome was “inactive”. With O=S(=O)(c1ccc(O)cc1)c1ccc(O)cc1 the outcome was “inactive”. In the case of O=S(=O)(F)C(F)(F)C(F)(F)C(F)(F)C(F)(F)C(F)(F)C(F)(F)C(F)(F)C(F)(F)F, the outcome was “inactive”. With N#Cc1c(-c2ccc(Cl)cc2)[nH]c(C(F)(F)F)c1Br the AC50 was 0.0675 µM (active). In the case of ClC(Cl)=C(c1ccc(Cl)cc1)c1ccccc1Cl, the AC50 was 100 µM (active). With O=[N+]([O-])c1cc(Cl)ccc1Cl the outcome was “inactive”. In the case of Cn1[nH]nnc1=S, the outcome was “inactive”. In the case of CC(=O)CCc1ccc2c(c1)OCO2, the outcome was “inactive”. With CC(C)CBr the outcome was “inactive”. With CC1=C(C(=O)Nc2ccccc2)S(=O)(=O)CCO1 the outcome was “inactive”. With CCN(CC)C1CCCCC1 the outcome was “inactive”. For CCN(CC)c1ccccc1, the outcome was “inactive”. For O=C(O)C1C(C(=O)O)C2(Cl)C(Cl)=C(Cl)C1(Cl)C2(Cl)Cl (configuration not stated), the outcome was “inactive”. In the case of NNC(N)=S, the outcome was “inactive”. For CC1(C)CN=C(NN=C(/C=C/c2ccc(C(F)(F)F)cc2)/C=C/c2ccc(C(F)(F)F)cc2)NC1, the AC50 was 20.8 µM (active). In the case of O=C(CBr)OCc1ccccc1, the outcome was “inactive”. In the case of C=C(C)C(=O)OCC1CO1 (configuration not stated), the outcome was “inactive”. For CNC(=O)Oc1ccc(N(C)C)c(C)c1, the outcome was “inactive”. In the case of Oc1ccccc1Br, the outcome was “inactive”. With CCCCCCCc1ccc(O)cc1 the outcome was “inactive”. For COC(N)=O, the outcome was “inactive”. With COC(=O)C(F)(F)C(F)(F)OC(F)(C(F)(F)F)C(F)(F)OC(F)=C(F)F (configuration not stated) the outcome was “inactive”. In the case of CC(O)C#N (configuration not stated), the outcome was “inactive”. In the case of CCCCc1ccc(O)cc1, the outcome was “inactive”. With CC(Cl)CN(C)C (configuration not stated) the outcome was “inactive”. With Cc1cccc(N)c1 the outcome was “inactive”. With Cc1cc(C)c(C(=O)P(=O)(c2ccccc2)c2ccccc2)c(C)c1 the outcome was “inactive”. In the case of FC(F)(F)C(F)(C(F)(F)F)C(F)(F)C(F)(F)CC1CO1 (configuration not stated), the outcome was “inactive”. For COP(=O)(O)OC, the outcome was “inactive”. For CO/N=C(/C(=O)OC)c1ccccc1COc1ccccc1C, the AC50 was 21.9 µM (active). For CC(O)C(F)(F)C(F)(F)F (configuration not stated), the outcome was “inactive”. With CCCCN(CC)C(=O)SCCC the outcome was “inactive”. With N#Cc1ccc(O)cc1 the outcome was “inactive”. For OCC(F)(F)OC(F)(F)C(F)(F)OC(F)(F)C(F)(F)OC(F)(F)F, the outcome was “inactive”. For Clc1ccc(Oc2ccccc2)cc1, the outcome was “inactive”.
